# This is part of a sample that, as a whole, favours compounds with a hit. Of some 79,000 tested, about 15% had one in any assay. A number with no mark means an inactive call. Calls of active or inactive are those of the source. No stated cut-off is given here; in the data, active means growth inhibition above about 70%; inactive means the rest.
# How the values were obtained:
# [1] = NCI Yeast Anticancer Drug Screen. Data for the rad52 strain (AID 147);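 further: 0% = growth of vehicle-treated control cultures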; conditions: S. cerevisiae rad52 mutant growth inhibition, hits give high values
# Summary of the method: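 Here a repair-compromised yeast strain receives each compound; its growth is then quantified and normalised to vehicle-only controls.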
# [2] = NCI Yeast Anticancer Drug Screen. Data for the wt1 strain (AID 149);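 further: 0% = growth of vehicle-treated wt1 cultures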; conditions: S. cerevisiae wt1 strain (SPY 50644) growth inhibition, hits give high values
# Summary of the method: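 Using yeast strain wt1, compound-induced growth inhibition was determined against vehicle-treated cultures.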
# [3] = NCI Yeast Anticancer Drug Screen. Data for the rad50EPP+ strain (AID 151);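 further: 0% = growth of vehicle-treated control cultures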; conditions: S. cerevisiae rad50 mutant strain, hits give high values
# Summary of the method: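 Read-out is yeast growth inhibition relative to vehicle; cells used were the rad50EPP+ strain.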
# [4] = NCI Yeast Anticancer Drug Screen. Data for the rad50 strain (AID 155);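 further: 0% = growth of vehicle-only cultures of the same strain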; conditions: S. cerevisiae rad50 strain growth inhibition, hits give high values
# Summary of the method: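 Relative growth inhibition (compound vs vehicle) was measured in yeast with a defined repair-gene alteration.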
# [5] = NCI Yeast Anticancer Drug Screen. Data for the mec2-1 strain (AID 157); conditions: S. cerevisiae mec2-1 strain, hits give high values
# Summary of the method: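 Using mec2-1 yeast: add compound, measure growth, express inhibition versus vehicle-treated cultures.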
# [6] = NCI Yeast Anticancer Drug Screen. Data for the rad14 strain (AID 159);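 further: 0% = growth of vehicle-treated control cultures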; conditions: S. cerevisiae rad14 strain growth inhibition, hits give high values
# Summary of the method: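 Screen for anticancer potential: a yeast strain altered in DNA damage repair is grown with compound, and reduced growth is quantified against vehicle controls.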
# [7] = NCI Yeast Anticancer Drug Screen. Data for the sgs1 mgt1 strain (AID 161);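 further: 0% = growth of cultures given vehicle only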; conditions: S. cerevisiae sgs1 mgt1 strain, hits give high values
# Summary of the method: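 Percent growth inhibition was derived by comparing compound-exposed mutant yeast with vehicle-exposed cultures. The strain carries alterations in DNA damage repair.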
# [8] = NCI Yeast Anticancer Drug Screen. Data for the CLN2oe strain (AID 163);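 further: 0% = growth of vehicle-only control cultures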; conditions: S. cerevisiae CLN2oe strain, hits give high values
# Summary of the method: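 Whole-cell yeast growth assay. A strain engineered for altered cell-cycle control received compound, and inhibition relative to vehicle-treated cultures was recorded.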
# [9] = NCI Yeast Anticancer Drug Screen. Data for the bub3 strain (AID 167); conditions: S. cerevisiae bub3 mutant strain, hits give high values
# Summary of the method: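 Screening used yeast with an engineered genetic alteration affecting cell cycle control. Compound-exposed cultures were compared with vehicle cultures, and reduced growth was taken as inhibition.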
# [10] = NCI Yeast Anticancer Drug Screen. Data for the wt2 strain (AID 169);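 further: 0% = growth of vehicle-treated yeast cultures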; conditions: S. cerevisiae wt2 strain growth inhibition, hits give high values
# Summary of the method: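 Treated yeast vs. vehicle-treated yeast: growth inhibition determined.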
# [11] = NCI Yeast Anticancer Drug Screen. Data for the mlh1 strain (AID 171);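 further: 0% = growth of vehicle-treated control cultures of the same strain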; conditions: S. cerevisiae mlh1 strain growth inhibition, hits give high values
# Summary of the method: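 A yeast strain with a defined genetic lesion serves as the test organism. Cultures receive compound or vehicle, and growth is measured.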
# [12] = NCI Yeast Anticancer Drug Screen. Data for the sgs1 strain (AID 173);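 further: 0% = growth of vehicle-only control cultures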; conditions: S. cerevisiae sgs1 mutant, hits give high values
# Summary of the method: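 A genetically defined yeast mutant is incubated with the test compound, and its growth is compared to that of the same strain given vehicle.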
# [13] = NCI Yeast Anticancer Drug Screen. Data for the mlh1 rad18 strain (AID 175); conditions: S. cerevisiae mlh1 rad18 strain growth inhibition, hits give high values
# Summary of the method: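 Steps: expose repair-defective yeast to compound; measure growth; express inhibition against vehicle-treated controls.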
# [14] = NCI Yeast Anticancer Drug Screen. Data for the rad18 strain (AID 177); conditions: S. cerevisiae rad18 mutant growth inhibition, hits give high values
# Summary of the method: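 Measured value is growth inhibition of a yeast strain bearing a DNA repair alteration, referenced to vehicle-treated cells.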
# [15] = NCI Yeast Anticancer Drug Screen. Data for the cln2 rad14 strain (AID 165);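 further: 0% = growth equal to vehicle treated cultures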; conditions: S. cerevisiae cln2 rad14 strain, hits give high values
# Summary of the method: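 Yeast strain cln2 rad14, bearing defects in cell cycle control and DNA repair, serves as the test system; values reflect growth inhibition compared with vehicle.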
# [16] = at 5.0 µM (retest, dose inferred, filed as 0.5)
# [17] = at 50.0 µM (retest, dose inferred, filed as 5.0)
structure (smiles),measurement,setting,value
c1ccc2c(c1)ccc1c3ccncc3ccc21,growth inhibition,[1]; at 1.2 µM,15%
same,growth inhibition,[1]; at 3.7 µM,80% (active)
same,growth inhibition,[1]; at 11.0 µM,99% (active)
same,growth inhibition,[1]; at 33.0 µM,99% (active)
same,growth inhibition,[1]; at 100.0 µM,95% (active)
same,growth inhibition,[2]; at 1.2 µM,-6%
same,growth inhibition,[2]; at 3.7 µM,-3%
same,growth inhibition,[2]; at 11.0 µM,47%
same,growth inhibition,[2]; at 33.0 µM,99% (active)
same,growth inhibition,[2]; at 100.0 µM,97% (active)
same,growth inhibition,[3]; at 1.2 µM,35%
same,growth inhibition,[3]; at 3.7 µM,86% (active)
same,growth inhibition,[3]; at 11.0 µM,98% (active)
same,growth inhibition,[3]; at 33.0 µM,98% (active)
same,growth inhibition,[3]; at 100.0 µM,92% (active)
same,growth inhibition,[4]; at 1.2 µM,12%
same,growth inhibition,[4]; at 3.7 µM,74% (active)
same,growth inhibition,[4]; [16],90% (active)
same,growth inhibition,[4]; at 11.0 µM,98% (active)
same,growth inhibition,[4]; at 33.0 µM,99% (active)
same,growth inhibition,[4]; [17],94% (active)
same,growth inhibition,[4]; at 50.0 µM,97.8% (active)
same,growth inhibition,[4]; at 100.0 µM,93% (active)
same,growth inhibition,[5]; at 1.2 µM,3%
same,growth inhibition,[5]; at 3.7 µM,4%
same,growth inhibition,[5]; [16],-15%
same,growth inhibition,[5]; at 11.0 µM,85% (active)
same,growth inhibition,[5]; at 33.0 µM,99% (active)
same,growth inhibition,[5]; [17],95% (active)
same,growth inhibition,[5]; at 50.0 µM,98.2% (active)
same,growth inhibition,[5]; at 100.0 µM,98% (active)
same,growth inhibition,[6]; at 1.2 µM,9%
same,growth inhibition,[6]; at 3.7 µM,15%
same,growth inhibition,[6]; at 11.0 µM,90% (active)
same,growth inhibition,[6]; at 33.0 µM,99% (active)
same,growth inhibition,[6]; at 100.0 µM,96% (active)
same,growth inhibition,[7]; [16],-15%
same,growth inhibition,[7]; [17],97% (active)
same,growth inhibition,[7]; at 50.0 µM,98% (active)
same,growth inhibition,[8]; at 1.2 µM,0%
same,growth inhibition,[8]; at 3.7 µM,13%
same,growth inhibition,[8]; at 11.0 µM,93% (active)
same,growth inhibition,[8]; at 33.0 µM,99% (active)
same,growth inhibition,[8]; at 100.0 µM,96% (active)
same,growth inhibition,[9]; at 1.2 µM,8%
same,growth inhibition,[9]; at 3.7 µM,35%
same,growth inhibition,[9]; [16],16%
same,growth inhibition,[9]; at 11.0 µM,93% (active)
same,growth inhibition,[9]; at 33.0 µM,99% (active)
same,growth inhibition,[9]; [17],96% (active)
same,growth inhibition,[9]; at 50.0 µM,97.1% (active)
same,growth inhibition,[9]; at 100.0 µM,98% (active)
same,growth inhibition,[10]; at 1.2 µM,-3%
same,growth inhibition,[10]; at 3.7 µM,0%
same,growth inhibition,[10]; at 11.0 µM,80% (active)
same,growth inhibition,[10]; at 33.0 µM,99% (active)
same,growth inhibition,[10]; at 100.0 µM,96% (active)
same,growth inhibition,[11]; at 1.2 µM,4%
same,growth inhibition,[11]; at 3.7 µM,2%
same,growth inhibition,[11]; at 11.0 µM,83% (active)
same,growth inhibition,[11]; at 33.0 µM,99% (active)
same,growth inhibition,[11]; at 100.0 µM,96% (active)
same,growth inhibition,[12]; at 1.2 µM,-3%
same,growth inhibition,[12]; at 3.7 µM,12%
same,growth inhibition,[12]; at 11.0 µM,96% (active)
same,growth inhibition,[12]; at 33.0 µM,99% (active)
same,growth inhibition,[12]; at 100.0 µM,94% (active)
same,growth inhibition,[13]; [16],-4%
same,growth inhibition,[13]; [17],94% (active)
same,growth inhibition,[13]; at 50.0 µM,97.5% (active)
same,growth inhibition,[14]; at 1.2 µM,-2%
same,growth inhibition,[14]; at 3.7 µM,18%
same,growth inhibition,[14]; at 11.0 µM,96% (active)
same,growth inhibition,[14]; at 33.0 µM,99% (active)
same,growth inhibition,[14]; at 100.0 µM,94% (active)
Cc1nc2c(ncn2CCO)c(=O)[nH]1,growth inhibition,[1]; at 1.2 µM,-3%
same,growth inhibition,[1]; at 3.7 µM,-8%
same,growth inhibition,[1]; at 11.0 µM,-7%
same,growth inhibition,[1]; at 33.0 µM,-12%
same,growth inhibition,[1]; at 100.0 µM,-14%
same,growth inhibition,[2]; at 1.2 µM,-36%
same,growth inhibition,[2]; at 3.7 µM,-22%
same,growth inhibition,[2]; at 11.0 µM,-38%
same,growth inhibition,[2]; at 33.0 µM,-42%
same,growth inhibition,[2]; at 100.0 µM,-41%
same,growth inhibition,[3]; at 1.2 µM,-11%
same,growth inhibition,[3]; at 3.7 µM,10%
same,growth inhibition,[3]; at 11.0 µM,5%
same,growth inhibition,[3]; at 33.0 µM,3%
same,growth inhibition,[3]; at 100.0 µM,1%
same,growth inhibition,[4]; at 1.2 µM,-29%
same,growth inhibition,[4]; at 3.7 µM,-34%
same,growth inhibition,[4]; [16],29%
same,growth inhibition,[4]; at 11.0 µM,-32%
same,growth inhibition,[4]; at 33.0 µM,-33%
same,growth inhibition,[4]; [17],39%
same,growth inhibition,[4]; at 50.0 µM,7.95%
same,growth inhibition,[4]; at 100.0 µM,-24%
same,growth inhibition,[5]; at 1.2 µM,15%
same,growth inhibition,[5]; at 3.7 µM,-2%
same,growth inhibition,[5]; [16],13%
same,growth inhibition,[5]; at 11.0 µM,-3%
same,growth inhibition,[5]; at 33.0 µM,-3%
same,growth inhibition,[5]; [17],47%
same,growth inhibition,[5]; at 50.0 µM,-20.6%
same,growth inhibition,[5]; at 100.0 µM,-13%
same,growth inhibition,[6]; at 1.2 µM,-3%
same,growth inhibition,[6]; at 3.7 µM,6%
same,growth inhibition,[6]; at 11.0 µM,11%
same,growth inhibition,[6]; at 33.0 µM,-5%
same,growth inhibition,[6]; at 100.0 µM,-2%
same,growth inhibition,[7]; [16],29%
same,growth inhibition,[7]; at 50.0 µM,2.1%
same,growth inhibition,[8]; at 1.2 µM,0%
same,growth inhibition,[8]; at 3.7 µM,-7%
same,growth inhibition,[8]; at 11.0 µM,-2%
same,growth inhibition,[8]; at 33.0 µM,-6%
same,growth inhibition,[8]; at 100.0 µM,-4%
same,growth inhibition,[15]; [16],8%
same,growth inhibition,[15]; [17],34%
same,growth inhibition,[15]; at 50.0 µM,8.25%
same,growth inhibition,[9]; at 1.2 µM,-10%
same,growth inhibition,[9]; at 3.7 µM,-7%
same,growth inhibition,[9]; [16],21%
same,growth inhibition,[9]; at 11.0 µM,-17%
same,growth inhibition,[9]; at 33.0 µM,-13%
same,growth inhibition,[9]; [17],76% (active)
same,growth inhibition,[9]; at 50.0 µM,0.5%
same,growth inhibition,[9]; at 100.0 µM,-28%
same,growth inhibition,[10]; at 1.2 µM,-15%
same,growth inhibition,[10]; at 3.7 µM,-30%
same,growth inhibition,[10]; at 11.0 µM,-31%
same,growth inhibition,[10]; at 33.0 µM,-37%
same,growth inhibition,[10]; at 100.0 µM,-38%
same,growth inhibition,[11]; at 1.2 µM,-16%
same,growth inhibition,[11]; at 3.7 µM,-11%
same,growth inhibition,[11]; at 11.0 µM,-14%
same,growth inhibition,[11]; at 33.0 µM,-18%
same,growth inhibition,[11]; at 100.0 µM,-5%
same,growth inhibition,[12]; at 1.2 µM,2%
same,growth inhibition,[12]; at 3.7 µM,8%
same,growth inhibition,[12]; at 11.0 µM,9%
same,growth inhibition,[12]; at 33.0 µM,5%
same,growth inhibition,[12]; at 100.0 µM,-2%
same,growth inhibition,[13]; [16],45%
same,growth inhibition,[13]; [17],91% (active)
same,growth inhibition,[13]; at 50.0 µM,-40.7%
same,growth inhibition,[14]; at 1.2 µM,-38%
same,growth inhibition,[14]; at 3.7 µM,-32%
same,growth inhibition,[14]; at 11.0 µM,-9%
same,growth inhibition,[14]; at 33.0 µM,-35%
same,growth inhibition,[14]; at 100.0 µM,-36%

# Source: PubChem BioAssay (NCI)
